ABHD5 PLIN5 PPI: inhibitors of human ABHD5-perilipin-5 interaction; 360,000 tested, 0.78% active; inhibition, % at 4 µM; Q00G26+Q8WTS1; Split G. princeps luciferase complementation, luminescence, 4 h; AID 602281;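 active = inhibition above the mean inhibition across every tested compound plus 3 SD, cut at about 22% in these data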;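 note: 0% = DMSO only wells and the 100% control is not disclosed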
KKLEB tox: counter-screen for CF NF-kB inhibitors: cytotoxicity; activity change (cytotoxicity), % at 5 µM; 360,000 tested, 0.36% active; KKLEB CF airway cells viability, ATPlite luminescence, overnight; stronger effect = lower value; cells stimulated with P. aeruginosa culture filtrate; AID 602141;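 active = corrected activity change at or below -50% at 5 µM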
TRPM1 prom inh: reduces MITF-dependent TRPM1 promoter luciferase signal. SK-MEL-5 TRPM1 promoter luciferase, 24 h. inhibition, % at 12.5 µM. 330,000 tested, 0.83% active. AID 488899;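 active = mean inhibition across replicates of 60% or more, whatever share of single replicates reaches that level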
HIF-2a inh: blocks HIF-2a reporter activity; 786-0 RCC cells HIF-2a reporter, luciferase luminescence, overnight; inhibition, % at 18.8 µM; 360,000 tested, 0.72% active;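 active = inhibition of the luminescence signal of 40% or more relative to plate controls, in a single-dose primary screen at 18.75 µM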
CF NFkB block: cystic fibrosis NF-kB activation inhibition | KKLEB NF-kB-GFP reporter, PAF-induced, GFP fluorescence overnight | 360,000 tested, 0.86% active | AID 588850 | inhibition, % at 5 µM;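 active = at least 50% inhibition at 5 µM, scaled per plate between neutral and stimulator controls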;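 note: PAF is a Pseudomonas aeruginosa culture filtrate used as stimulus; plate controls were PAF-stimulated DMSO wells for no effect and unstimulated DMSO wells for full effect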
Peg3 prom inh: reduces Peg3 promoter-driven luciferase expression in HeLa. HeLa PEG-Prom luciferase reporter, luminescence, overnight. inhibition, % at 20 µM. 360,000 tested, 1.7% active;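 active = inhibition of at least 50% at 20 µM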
Mdm2-MdmX confirm: confirmation of inhibitors of human Mdm2/MdmX interaction, set 2. shares compounds with HIF-2a inh. AID 504601. 740 tested, 99% active. inhibition, % at 8 µM. SaOS-2 split-luciferase Mdm2/MdmX complementation, luminescence;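 active = mean inhibition of the luminescence signal across two replicates at or above 26 percent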
HIF-2a inh conf: HIF-2a inhibition, single concentration confirmation | shares compounds with HIF-2a inh | 786-0 RCC cells, HIF-2a luciferase reporter luminescence, overnight | inhibition, % at 18.8 µM | 1,800 tested, 56% active | AID 651580;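 active = mean inhibition across four replicates of at least 40 percent at the single tested concentration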
HIF-1a cs: HIF-1a inhibition counter-screen for HIF-2a hits | shares compounds with HIF-2a inh | MiaPaCa-2 HIF-1a luciferase reporter, desferoxamine, overnight | inhibition, % at 18.8 µM | 1,800 tested, 72% active | AID 651589;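 active = mean inhibition of the reporter signal across four replicates at the single tested dose of 50% or more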
An asterisk follows results filed as active; · = no result shown. This is a sample that favours compounds with a hit; in the whole collection about 3% have one here.

SMILES	ABHD5 PLIN5 PPI	KKLEB tox	TRPM1 prom inh	HIF-2a inh	CF NFkB block	Peg3 prom inh	HIF-2a inh conf	HIF-1a cs	others
CC1CCc2c(sc(NC(=O)CCC(=O)O)c2C(=O)NC2CC2)C1 (stereo not given)	-1	2	-9	15	-12	0	·	·
COc1cccc(OCC(O)CNC2CCCC2)c1 (stereo not given)	-2	3	7	16	-28	2	·	·
CCc1ccc(S(=O)(=O)Nc2ccc(-c3ccc4nncn4n3)cc2)s1	3	-4	9	42*	30	27	0	-40
O=c1[nH]c2ccc(Br)cc2c(=O)o1	5	1	·	44*	-18	9	45*	8
O=C(O)CCSc1ncnc2sc(-c3ccccc3)cc12	6	-7	·	91*	7	25	94*	84*
COc1ccc(Cn2c(SCc3ccccc3C)nc3cc(OC)c(OC)cc3c2=N)cc1	15	-31	84*	96*	-4	102*	12	107*
Clc1nc2c(-c3ccccc3)nnn2c2ccccc12	3	1	57	-63	42	103*	·	·	Mdm2-MdmX confirm=103*
CC(Oc1ccc(F)cc1)C(=O)Nc1cccc(-c2nn[nH]n2)c1 (stereo not given)	-13	22	-2	19	-6	18	·	·
COC(=O)C12OCC34C(CC5C(C)=C(O)C(=O)CC5(C)C3C(O)C1O)OC(=O)C(OC(=O)C=C(C)C)C24 (stereo not given)	-5	-43	72*	68*	94*	100*	60*	105*
O=C(OCn1ncc(Cl)c(Cl)c1=O)c1ccccc1Cl	7	-90*	111*	95*	99*	102*	98*	106*
COc1ccc(C2c3ccc4ccccc4c3Oc3ncn(CCCN(C)C)c(=N)c32)cc1 (stereo not given)	22*	-18	101*	93*	13	112*	-2	105*	Mdm2-MdmX confirm=102*
O=[N+]([O-])c1c(NCCCO)cc(Sc2ccc(Cl)cc2)c2nonc12	6	24	92*	96*	-4	98*	52*	106*
CCOC(=O)C(CC)(CC)C(=O)/C=C/c1ccc(Br)cc1	18	-15	15	58*	9	75*	26	106*
CC(C)(C)c1cc(C(c2cccnc2)N2CCN(CCO)CC2)cc(C(C)(C)C)c1O (stereo not given)	21	-7	79*	89*	28	104*	80*	75*	Mdm2-MdmX confirm=103*
O=C(CN1C(=O)c2ccccc2S1(=O)=O)c1ccc(OC(F)F)cc1	-3	5	65*	52*	-3	56*	75*	64*
Cn1c(=O)c2c(SCC(=O)Nc3ccccc3F)nc(-c3ccccc3F)nc2n(C)c1=O	-1	-39	39	6	35	2	·	·
COc1cc(NC(=O)CCc2c(C)nc3nc(C)nn3c2C)cc(OC)c1	4	5	0	1	3	6	·	·
N=c1c2c(n(Cc3ccccc3)c3c1CCC3)CCC2	10	1	50	12	8	16	·	·
CCOC(=O)c1ccc(Oc2nc(NC(C)(C)C)nc(N(C)C)n2)cc1	-16	-10	-3	44*	16	30	50*	-8
COc1cc(OC)nc(-n2ncc(Br)c(Br)c2=O)n1	13	-94*	93*	92*	91*	104*	100*	106*
CC1Nc2ncnc(N3CCc4ccccc4C3)c2N(Cc2ccccc2)C1=O (stereo not given)	4	-24	·	10	-1	10	·	·
C=C1C(=O)OC2C1CCC(C)=C1C(=O)C3OC3(C)C12 (stereo not given)	12	-85*	105*	92*	86*	107*	97*	101*
CC(=O)c1ccc(OCCCC(=O)NNC(=O)c2ccccn2)cc1	0	3	2	7	9	13	·	·
CCOC(=O)C1(C)CCN1C(=O)c1ccccc1C(F)(F)F (stereo not given)	11	-4	·	-1	-4	14	·	·
CC(=O)OCCCNc1cc(Sc2ccc(C)cc2)c2nonc2c1[N+](=O)[O-]	2	4	38	12	30	30	·	·
O=C(COC(=O)c1ccccc1C(=O)c1ccc(Cl)c([N+](=O)[O-])c1)NC1CC1	3	-66*	81*	84*	105*	99*	30	101*	Mdm2-MdmX confirm=103*
